# Laboratory results published in PubChem BioAssay (NCATS).
# Inconclusive results are not listed. A number with no mark means an inactive call. Active and inactive are the calls of the source. Calls follow the shape of the dose curve; as a rule, active = well fitted inhibition curve with a large enough effect; inconclusive = small, poorly fitted or top-dose-only effect; inactive = flat fitted curve, though single readings scatter.
# Target: Ubiquitin carboxyl-terminal hydrolase 1 (Homo sapiens) (UniProt O94782)
# Sequence (O94782 whole entry, looked up): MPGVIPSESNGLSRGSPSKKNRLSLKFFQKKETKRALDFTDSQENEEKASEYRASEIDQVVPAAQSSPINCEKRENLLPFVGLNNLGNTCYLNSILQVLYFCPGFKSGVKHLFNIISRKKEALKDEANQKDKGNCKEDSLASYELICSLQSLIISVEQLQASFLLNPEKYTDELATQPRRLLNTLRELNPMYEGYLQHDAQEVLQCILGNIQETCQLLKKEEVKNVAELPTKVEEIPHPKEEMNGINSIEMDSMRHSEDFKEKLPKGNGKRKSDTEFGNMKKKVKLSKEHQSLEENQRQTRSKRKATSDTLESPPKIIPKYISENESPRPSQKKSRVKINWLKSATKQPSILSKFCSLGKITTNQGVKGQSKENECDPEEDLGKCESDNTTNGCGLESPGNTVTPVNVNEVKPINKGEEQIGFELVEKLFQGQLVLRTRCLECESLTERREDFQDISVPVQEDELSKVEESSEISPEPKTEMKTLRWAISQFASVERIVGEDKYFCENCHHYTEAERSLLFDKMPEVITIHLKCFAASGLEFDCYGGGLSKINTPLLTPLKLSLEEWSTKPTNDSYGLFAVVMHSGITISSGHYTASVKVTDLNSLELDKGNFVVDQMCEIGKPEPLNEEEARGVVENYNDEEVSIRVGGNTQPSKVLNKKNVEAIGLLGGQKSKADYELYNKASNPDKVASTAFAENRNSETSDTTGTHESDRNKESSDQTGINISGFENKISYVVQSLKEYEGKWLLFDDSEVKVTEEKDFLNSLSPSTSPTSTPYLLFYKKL
# Assay: Inhibitors of USP1/UAF1: Pilot qHTS (AID 504865); also: nearly all actives have a fitted effect of over 35% in size;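 as to activity change, negative = inhibition: rhodamine fluorescence freed from ubiquitin-rhodamine substrate followed over time; top concentration of the series differs between compounds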
# Conditions: purified USP1/UAF1, Ub-rhodamine cleavage fluorescence; series mostly up to 114 µM; activity change, negative = inhibition: at the top concentration
# How it was run: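 Deubiquitinase activity followed as kinetic rhodamine fluorescence release from 150 nM Ub-Rho. 1 nM USP1/UAF1 with compound, after 15 min room-temperature preincubation, in HEPES pH 7.8 buffer containing TCEP, EDTA, BSA and Tween-20.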
# % is scaled to controls: 0 for no effect and ±100 for the full control effect; potency is read from the fitted curve at half-maximal effect.
Structure (SMILES),"activity change, negative = inhibition [%]",Potency
FC(F)OC(Cl)C(F)(F)F (stereo unspecified),-4.77,–
CCCC(CCC)C(=O)OC1C[C@H]2CC[C@@H](C1)[N+]2(C)C (stereo partly specified),-9.53,–
O=P(O)(O)OC[C@H](O)CO,2.45,–
CNC(=O)[C@H](Cc1c[nH]c2ccccc12)NC(=O)[C@@H](CC(=O)NO)CC(C)C,-2.14,–
CCCc1nc(C(C)(C)O)c(C(=O)OCc2oc(=O)oc2C)n1Cc1ccc(-c2ccccc2-c2nn[nH]n2)cc1,-12.5,–
CC(CCc1ccc(O)cc1)NCC(O)c1ccc(O)cc1 (stereo unspecified),-3.83,–
Cc1cc(-c2ccc(N=Nc3c(S(=O)(=O)O)cc4cc(S(=O)(=O)O)cc(N)c4c3O)c(C)c2)ccc1N=Nc1c(S(=O)(=O)O)cc2cc(S(=O)(=O)O)cc(N)c2c1O,–,8.91 µM (active)
CCN(CC)CCC(=O)N1c2ccccc2Sc2ccc(C(F)(F)F)cc21,-8.68,–
CC(C)CCCC(C)NC(C)C (stereo unspecified),-7.89,–
O=C1c2ccccc2CN2C(=O)c3ccccc3CN12,-8.04,–
O=C(CCCN1CCN2CCCC2C1)c1ccc(F)cc1 (stereo unspecified),-9.42,–
CS(=O)(=O)OCC(O)C(O)COS(C)(=O)=O (stereo unspecified),2.25,–
OCCCNc1ccccc1,-3.21,–
COc1cc(C)c(/C=C/C(C)=C/C=C/C(C)=C/C(=O)O)c(C)c1C,–,50.1 µM (active)
Oc1cc(O)cc(O)c1,-3.08,–
CC1(O)CCC(C(C)(C)O)CC1 (stereo unspecified),-9.87,–
O=C1[O][Bi][O]c2ccccc21,-2.06,–
CN(Cc1ccccc1)Cc1ccccc1,-7.11,–
CSCCC(N)C(=O)O (stereo unspecified),-3.81,–
CCN(CC)CCOc1ccc2nc(N(C)C)sc2c1,-0.59,–
CC(C)[C@@H](N)C(=O)O,3.81,–
